Here are results for 32 molecules from PubChem BioAssay (Tox21).

Structures are written as SMILES. Results filed as inconclusive are left out. The source made the active and inactive calls. Calls come from the whole dose curve; as a rule, active = well fitted activation curve with a large enough effect in the signal ratio in the repeat runs, with a control signal flat (not every such curve was filed as active); inconclusive = weak or mixed curves; inactive = flat fitted curve, though single readings scatter; the % refers to the signal ratio.

This assay can be described thus: qHTS assay for small molecule activators of the heat shock response signaling pathway (AID 743210).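 Note: HeLa cells with beta-lactamase reporter driven by heat shock elements.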 Conditions: HeLa HSE-bla reporter, beta-lactamase ratio, 5 h; series mostly up to 62.6 µM. Summed up: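 HeLa HSE-bla cells, overnight plating; cpd in DMSO 5 h, 37 C; LiveBLAzer B/G FRET substrate 2.5 h RT; fluorescence intensity read.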
Turning to `O=C1[C@H](CC[C@H](O)c2ccc(F)cc2)[C@@H](c2ccc(O)cc2)N1c1ccc(F)cc1`, the outcome was inactive.
Under `CC(=O)c1ccc2c(c1)[C@H](NC(=O)c1ccc(F)cc1)[C@@H](O)C(C)(C)O2` stands “inactive”.
For `CCOc1ccc2[nH]cc(C(=O)NCc3ccccc3)c(=O)c2n1`, the result was inactive.
On to `Oc1ccc(Sc2ccc(O)cc2)cc1`, for which the result was inactive.
Take `N#Cc1cc2ccccc2c2ccccc12`: the outcome was inactive.
As for `CC(C)(Oc1ccc(Cl)cc1)C(=O)OCCCOC(=O)C(C)(C)Oc1ccc(Cl)cc1`, the outcome was inactive.
As for `CCN(CC)C(C)CN1c2ccccc2Sc2ccccc21` (configuration not stated), the outcome was inactive.
Take `Cc1ccc2c(ccc3ccccc32)c1`: the outcome was inactive.
With `CN1CCC(OC(c2ccccc2)c2ccccc2)CC1`, the result was inactive.
Under `O=C(Cl)c1c(Cl)cccc1Cl` stands “inactive”; under `CNCC[C@@H](Oc1ccccc1C)c1ccccc1`, “inactive”.
Consider `COc1ccc(C(C)=O)cc1`, for which the outcome was inactive.
In the case of `O=C1Nc2cc(Cl)ccc2Oc2ccccc21`, the outcome was inactive.
Turning to `CCCCCCCC/C=C\CCCCCCCC(N)=O`, the outcome was inactive.
In the case of `O=C1CCCCCO1`, the result was inactive.
`COC(Cc1ccccc1)OC`: the outcome was inactive.
Under `O=C(O)c1cn(C2CC2)c2cc(Cl)c(F)cc2c1=O` stands “inactive”.
Under `O=[N+]([O-])c1cc[n+]([O-])cc1` stands “inactive”.
Take `CC(=O)N(CC(=O)N(C)C)c1ccccc1`: the outcome was inactive.
Turning to `CC(=O)c1c(C)c([N+](=O)[O-])c(C(C)(C)C)c([N+](=O)[O-])c1C`, the outcome was inactive.
As for `CC1CCc2cc(F)cc3c(=O)c(C(=O)O)cn1c23` (configuration not stated), the outcome was inactive.
Under `CC(=O)O[C@H]1C[C@@H]2CC[C@@H]3[C@H](CC[C@@]4(C)[C@H]3C[C@H]([N+]3(C)CCCCC3)[C@@H]4OC(C)=O)[C@@]2(C)C[C@@H]1N1CCCCC1` stands “inactive”; under `CN(C)CC[C@@H](c1ccc(Br)cc1)c1ccccn1`, “inactive”.
For `CC(C)NCC(O)c1cc(O)cc(O)c1` (configuration not stated), the result was inactive.
For the molecule `CCN1CCC[C@H]1CNC(=O)c1c(OC)ccc(Br)c1OC`, the outcome was inactive.
For `CCCC(=O)OCC`, the result was inactive.
In the case of `Cc1cc(CC(=O)O)c(C)n1-c1ccc(Cl)cc1`, the outcome was inactive.
For `COc1ccc2[nH]c(S(=O)Cc3ncc(C)c(OC)c3C)nc2n1` (configuration not stated) the value was “inactive”.
Under `CCN(CC)CCOc1ccc2c(c1)C(=O)c1cc(OCCN(CC)CC)ccc1-2` stands “inactive”; under `CC(C)(C)c1cc(CO)cc(C(C)(C)C)c1O`, “inactive”.
For `CC(C)CC=O` the value was “inactive”; for `COc1cc(C(C)(C)C)c(O)c(C(C)(C)C)c1`, “inactive”.
